Out of some 5,500 compounds screened, about 2,000 (36%) were called active. About 18% were inconclusive and are not listed. Some of the results follow. Values without a mark were called inactive. Cut-off read from the data, not from the text of the source: active = normalized growth mostly below about 0.91 (no sharp cut-off); inconclusive = no clear call, values can overlap the other calls; inactive = mostly above about 0.92.
Assay: chemical genetic growth profiling, strain panel (AID 1159580);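 note: tested at 20 µM; growth read once vehicle control cultures reached saturation at 30 °C; 1 = growth at the plate median or of vehicle wells; lower values mean less growth of the strain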
Conditions: growth OD

O=c1oc2ccccc2c(O)c1Cc1c(O)c2ccccc2oc1=O
normalized growth (S. cerevisiae deletion strains, locus YJR066W, strain TOR1, stronger effect = lower value): 0.859
normalized growth (S. cerevisiae deletion strains, locus YKL009W, strain mrt4, stronger effect = lower value): 0.944
normalized growth (S. cerevisiae deletion strains, locus YKL068W, stronger effect = lower value): 0.959
normalized growth (S. cerevisiae deletion strains, locus YKL085W, strain MDH1 (second series), stronger effect = lower value): 0.923 (active)
normalized growth (S. cerevisiae deletion strains, locus YKL085W, strain MDH1, stronger effect = lower value): 0.923 (active)
normalized growth (S. cerevisiae deletion strains, locus YKL160W, strain elf1, stronger effect = lower value): 1.01
normalized growth (S. cerevisiae deletion strains, locus YKR001C, strain vps1, stronger effect = lower value): 0.962
normalized growth (S. cerevisiae deletion strains, locus YKR026C, strain gcn3, stronger effect = lower value): 1.02
normalized growth (S. cerevisiae deletion strains, locus YKR091W, strain srl3, stronger effect = lower value): 0.999
normalized growth (S. cerevisiae deletion strains, locus YLL001W, strain dnm1, stronger effect = lower value): 1.03
normalized growth (S. cerevisiae deletion strains, locus YLL026W, stronger effect = lower value): 0.996
normalized growth (S. cerevisiae deletion strains, locus YLL041C, strain sdh2, stronger effect = lower value): 0.987
normalized growth (S. cerevisiae deletion strains, locus YLR027C, strain aat2, stronger effect = lower value): 0.992
normalized growth (S. cerevisiae deletion strains, locus YLR039C, strain RIC1, stronger effect = lower value): 1.01
normalized growth (S. cerevisiae deletion strains, locus YLR058C, strain SHM2, stronger effect = lower value): 1
normalized growth (S. cerevisiae deletion strains, locus YLR102C, strain apc9, stronger effect = lower value): 0.964
normalized growth (S. cerevisiae deletion strains, locus YLR113W, strain HOG1, stronger effect = lower value): 0.965
normalized growth (S. cerevisiae deletion strains, locus YLR221C, strain rsa3, stronger effect = lower value): 0.994
normalized growth (S. cerevisiae deletion strains, locus YLR258W, strain gsy2, stronger effect = lower value): 1
normalized growth (S. cerevisiae deletion strains, locus YLR262C, strain YPT6 (second series), stronger effect = lower value): 0.975
normalized growth (S. cerevisiae deletion strains, locus YLR262C, strain YPT6, stronger effect = lower value): 1.01
normalized growth (S. cerevisiae deletion strains, locus YLR268W, strain sec22, stronger effect = lower value): 1
normalized growth (S. cerevisiae deletion strains, locus YLR320W, strain mms22, stronger effect = lower value): 0.989
normalized growth (S. cerevisiae deletion strains, locus YLR330W, strain CHS5, stronger effect = lower value): 0.993
normalized growth (S. cerevisiae deletion strains, locus YLR342W, strain FKS1 (second series), stronger effect = lower value): 1.03
normalized growth (S. cerevisiae deletion strains, locus YLR342W, strain FKS1, stronger effect = lower value): 1
normalized growth (S. cerevisiae deletion strains, locus YLR357W, strain rsc2, stronger effect = lower value): 1.01
normalized growth (S. cerevisiae deletion strains, locus YLR370C, strain arc18, stronger effect = lower value): 1
normalized growth (S. cerevisiae deletion strains, locus YLR371W, strain rom2, stronger effect = lower value): 0.968
normalized growth (S. cerevisiae deletion strains, locus YLR384C, strain iki3, stronger effect = lower value): 1
normalized growth (S. cerevisiae deletion strains, locus YLR418C, strain cdc73, stronger effect = lower value): 0.948
normalized growth (S. cerevisiae deletion strains, locus YML016C, strain PPZ1, stronger effect = lower value): 1
normalized growth (S. cerevisiae deletion strains, locus YML032C, strain rad52, stronger effect = lower value): 0.986
normalized growth (S. cerevisiae deletion strains, locus YML120C, strain ndi1, stronger effect = lower value): 1.02
normalized growth (S. cerevisiae deletion strains, locus YML124C, strain tub3, stronger effect = lower value): 0.961
normalized growth (S. cerevisiae deletion strains, locus YMR058W, strain fet3, stronger effect = lower value): 1
normalized growth (S. cerevisiae deletion strains, locus YMR078C, strain ctf18, stronger effect = lower value): 0.958
normalized growth (S. cerevisiae deletion strains, locus YMR125W, strain sto1, stronger effect = lower value): 1.02
normalized growth (S. cerevisiae deletion strains, locus YMR129W, stronger effect = lower value): 1.01
normalized growth (S. cerevisiae deletion strains, locus YMR205C, strain PFK2, stronger effect = lower value): 1
normalized growth (S. cerevisiae deletion strains, locus YMR223W, strain ubp8, stronger effect = lower value): 0.953
normalized growth (S. cerevisiae deletion strains, locus YMR231W, strain pep5, stronger effect = lower value): 1
normalized growth (S. cerevisiae deletion strains, locus YMR307W, strain GAS1, stronger effect = lower value): 0.947
normalized growth (S. cerevisiae deletion strains, locus YNL067W, strain RPL9B, stronger effect = lower value): 0.987
normalized growth (S. cerevisiae deletion strains, locus YNL071W, strain lat1, stronger effect = lower value): 1.02
normalized growth (S. cerevisiae deletion strains, locus YNL128W, strain TEP1, stronger effect = lower value): 0.998
normalized growth (S. cerevisiae deletion strains, locus YNL153C, strain GIM3, stronger effect = lower value): 1
normalized growth (S. cerevisiae deletion strains, locus YNL183C, strain NPR1, stronger effect = lower value): 0.949
normalized growth (S. cerevisiae deletion strains, locus YNL209W, strain ssb2, stronger effect = lower value): 0.999
normalized growth (S. cerevisiae deletion strains, locus YNL233W, strain BNI4, stronger effect = lower value): 1
normalized growth (S. cerevisiae deletion strains, locus YNL248C, strain rpa49, stronger effect = lower value): 1.05
normalized growth (S. cerevisiae deletion strains, locus YNL250W, strain rad50, stronger effect = lower value): 0.958
normalized growth (S. cerevisiae deletion strains, locus YNL271C, strain bni1, stronger effect = lower value): 0.942
normalized growth (S. cerevisiae deletion strains, locus YNL298W, strain CLA4, stronger effect = lower value): 0.932
normalized growth (S. cerevisiae deletion strains, locus YNL307C, strain MCK1, stronger effect = lower value): 0.973
normalized growth (S. cerevisiae deletion strains, locus YNL322C, strain KRE1 (second series), stronger effect = lower value): 0.98
normalized growth (S. cerevisiae deletion strains, locus YNL322C, strain KRE1, stronger effect = lower value): 0.987
normalized growth (S. cerevisiae deletion strains, locus YNR049C, strain mso1, stronger effect = lower value): 0.996
normalized growth (S. cerevisiae deletion strains, locus YNR052C, strain pop2, stronger effect = lower value): 0.97
normalized growth (S. cerevisiae deletion strains, locus YOL012C, strain htz1): 1.21
normalized growth (S. cerevisiae deletion strains, locus YOL147C, strain pex11, stronger effect = lower value): 0.961
normalized growth (S. cerevisiae deletion strains, locus YOR001W, strain rrp6, stronger effect = lower value): 0.997
normalized growth (S. cerevisiae deletion strains, locus YOR061W, strain CKA2, stronger effect = lower value): 1
normalized growth (S. cerevisiae deletion strains, locus YOR069W, strain VPS5, stronger effect = lower value): 0.99
normalized growth (S. cerevisiae deletion strains, locus YOR070C, strain gyp1, stronger effect = lower value): 1
normalized growth (S. cerevisiae deletion strains, locus YOR080W, strain dia2, stronger effect = lower value): 1
normalized growth (S. cerevisiae deletion strains, locus YOR083W, strain WHI5, stronger effect = lower value): 0.968
normalized growth (S. cerevisiae deletion strains, locus YOR106W, strain vam3, stronger effect = lower value): 1.04
normalized growth (S. cerevisiae deletion strains, locus YOR136W, strain idh2, stronger effect = lower value): 0.988
normalized growth (S. cerevisiae deletion strains, locus YOR144C, strain elg1, stronger effect = lower value): 0.968
normalized growth (S. cerevisiae deletion strains, locus YOR184W, strain ser1, stronger effect = lower value): 0.978
normalized growth (S. cerevisiae deletion strains, locus YOR231W, strain MKK1, stronger effect = lower value): 0.954
normalized growth (S. cerevisiae deletion strains, locus YOR265W, strain rbl2, stronger effect = lower value): 1
normalized growth (S. cerevisiae deletion strains, locus YOR270C, strain vph1, stronger effect = lower value): 1.06
normalized growth (S. cerevisiae deletion strains, locus YOR290C, strain snf2, stronger effect = lower value): 1.01
normalized growth (S. cerevisiae deletion strains, locus YOR316C, strain cot1, stronger effect = lower value): 0.968
normalized growth (S. cerevisiae deletion strains, locus YPL051W, strain arl3, stronger effect = lower value): 1
normalized growth (S. cerevisiae deletion strains, locus YPL078C, strain atp4, stronger effect = lower value): 1.02
normalized growth (S. cerevisiae deletion strains, locus YPL106C, strain sse1, stronger effect = lower value): 0.952
normalized growth (S. cerevisiae deletion strains, locus YPL240C, strain hsp82, stronger effect = lower value): 0.997
normalized growth (S. cerevisiae deletion strains, locus YPL241C, strain CIN2, stronger effect = lower value): 0.987
normalized growth (S. cerevisiae deletion strains, locus YPL256C, strain CLN2, stronger effect = lower value): 0.914
normalized growth (S. cerevisiae deletion strains, locus YPR119W, strain clb2, stronger effect = lower value): 0.966
normalized growth (S. cerevisiae deletion strains, locus YPR141C, strain kar3, stronger effect = lower value): 0.948
normalized growth (S. cerevisiae deletion strains, locus YPR163C, strain tif3, stronger effect = lower value): 0.958
normalized growth (S. cerevisiae deletion strains, locus YPR167C, strain met16, stronger effect = lower value): 0.958
normalized growth (S. cerevisiae deletion strains, strain wtn01, stronger effect = lower value): 0.978
normalized growth (S. cerevisiae strains, strain wild type, stronger effect = lower value): 0.998

Source: PubChem BioAssay AID1159580 (chemical genetic matrix, 2015)
